The values below come from article PMC12864922, “TDP-43 directly inhibits mRNA accumulation in neurites through modulation of mRNA stability”.

To fix the notation:
B1: ENSMUSG00000034801.232|Sos2|152:160 (ssRNA)
RNA: GGGAGUUCUACAGUCCGACGAUCGCUUCGAUAUCCGCAUGCUAUAACUGUCUUUAAUCUCGUGUUAACUGAAAUUUUUGAAAAGUUUUUCCAGAUUAGUAAUAUUUAAACAGAAAAUACUUUAAAAAGCUUUAUUAAAUUUUUUAAUCAGGAUAAAGCUUUGCCAUUUGGAUACUAUCAUUCAAAGUGAUCAAGCAUACAUACUUAUGCUGAUAGUGCAGUAGCAGCCAUUGUAAAGUAGCCAAAAGCCACGUUGUUUAUCUACUGGUCUGUGGCCUUUUACUGUGCUUUGUAUCAGAGUUCUCUCUUGCGGUCGCACUAGUGUGGAAUUCUCGGGUGUCAAGG
B2: ENSMUSG00000031028.95|Tub (ssRNA)
RNA: GGGAGUUCUACAGUCCGACGAUCGCUUCGAUAUCCGCAUGCUAGGUGGUCAGCAGAAAGCACUCCCACUUCAAAAGGGCCCAUUAGGCCCAAAGGGGGUUAGGAGUGGUAGGGAUAGGUGCGUGGCAGGUCCCUGCUAGGAUUGCAGGGGCCUGGCCAUGUGUAUUAGCUGGAGGCUUAGAAUGCUAGCUCAUUUGUUGCUACAGAUUUGCCCAGUGCUUGCACACGUAAGAACCCAGCUCUCAAGGCCAAAUAUCUGAGUGGAUGGGGAUGAUAGGAGUCAUCCAGUAGACUCCCUACAUCACUCUUGCGGUCGCACUAGUGUGGAAUUCUCGGGUGUCAAGG
B3: ENSMUSG00000029028.207|Lrrc47 (ssRNA)
RNA: GGGAGUUCUACAGUCCGACGAUCGCUUCGAUAUCCGCAUGCUAGUCCUAAGGACCCAGCAGCUGCACAGAGGACUUGGUGGCCCCGUGCCUUGCCAUCUGGCUGAGAAGAGAACCAGACCCUCAGCCUUCCCCCUCGACACCUUCUCGUUGGUGACCUCUGACCUUAAAGGACCAUUUCUACCUUCUGUAAAAGAACACCUGUUUGGGGUUGCGUGCGGCUUUCAUCCUAAGGCCGUGCGAGAGCCGUUAGCUGUCAGAACUAGUGAAGCUCCAGGCUCCUCGUGGCAGACCCUGGACAACGCCUCUUGCGGUCGCACUAGUGUGGAAUUCUCGGGUGUCAAGG
B4: ENSMUSG00000022095.265|Fam160b2 (ssRNA)
RNA: GGGAGUUCUACAGUCCGACGAUCGCUUCGAUAUCCGCAUGCUAUGUGUGUGUGUGUGUGAGAGAGAGAGAGAGAGAGCGAGCUAUGAAUGAAUGUGAGUGUGUGUGUGUGUGUGUGUGAGAGAGAGAGAGAGAGAGAGAGAGCUGUGAGUACACAUGGGUGCUGGUGUGGGACAGGAGCAGAUCUUGGUGGAGUGGGUCUACACUUGAGAUUUGUACUCGUUUGAGAGGCUGGGCAAUACUCAAUGCACUUUGGCAUUUGCAUGGUGUCUUCACAACAGCACAGCAAUAAACAUUGUGAUUGUCUCUUGCGGUCGCACUAGUGUGGAAUUCUCGGGUGUCAAGG
B5: ENSMUSG00000022095.260|Fam160b2 (ssRNA)
RNA: GGGAGUUCUACAGUCCGACGAUCGCUUCGAUAUCCGCAUGCUAGCGAGCUAUGAAUGAAUGUGAGUGUGUGUGUGUGUGUGUGUGUGUGAGAGAGAGAGAGAGAGAGCGAGCUAUGAAUGAAUGUGAGUGUGUGUGUGUGUGUGUGUGAGAGAGAGAGAGAGAGAGAGAGAGCUGUGAGUACACAUGGGUGCUGGUGUGGGACAGGAGCAGAUCUUGGUGGAGUGGGUCUACACUUGAGAUUUGUACUCGUUUGAGAGGCUGGGCAAUACUCAAUGCACUUUGGCAUUUGCAUGGUGUCUUCACUCUUGCGGUCGCACUAGUGUGGAAUUCUCGGGUGUCAAGG
B6: ENSMUSG00000022095.259|Fam160b2 (ssRNA)
RNA: GGGAGUUCUACAGUCCGACGAUCGCUUCGAUAUCCGCAUGCUAGAGAGAGCGAGCUAUGAAUGAAUGUGAGUGUGUGUGUGUGUGUGUGUGUGUGAGAGAGAGAGAGAGAGAGCGAGCUAUGAAUGAAUGUGAGUGUGUGUGUGUGUGUGUGUGAGAGAGAGAGAGAGAGAGAGAGAGCUGUGAGUACACAUGGGUGCUGGUGUGGGACAGGAGCAGAUCUUGGUGGAGUGGGUCUACACUUGAGAUUUGUACUCGUUUGAGAGGCUGGGCAAUACUCAAUGCACUUUGGCAUUUGCAUGGUGCUCUUGCGGUCGCACUAGUGUGGAAUUCUCGGGUGUCAAGG
B7: ENSMUSG00000022095.258|Fam160b2 (ssRNA)
RNA: GGGAGUUCUACAGUCCGACGAUCGCUUCGAUAUCCGCAUGCUAGUGAGAGAGAGAGCGAGCUAUGAAUGAAUGUGAGUGUGUGUGUGUGUGUGUGUGUGUGAGAGAGAGAGAGAGAGAGCGAGCUAUGAAUGAAUGUGAGUGUGUGUGUGUGUGUGUGUGAGAGAGAGAGAGAGAGAGAGAGAGCUGUGAGUACACAUGGGUGCUGGUGUGGGACAGGAGCAGAUCUUGGUGGAGUGGGUCUACACUUGAGAUUUGUACUCGUUUGAGAGGCUGGGCAAUACUCAAUGCACUUUGGCAUUUGCCUCUUGCGGUCGCACUAGUGUGGAAUUCUCGGGUGUCAAGG

Over roughly 9,900 sequences, “r (bound/input frequency ratio)” has its median near 0.7; the highest 2% begin near 6.5. Shown is part of a subset that was picked to be rich in the highest values.

TDP-43, sequence (Q13148 whole entry): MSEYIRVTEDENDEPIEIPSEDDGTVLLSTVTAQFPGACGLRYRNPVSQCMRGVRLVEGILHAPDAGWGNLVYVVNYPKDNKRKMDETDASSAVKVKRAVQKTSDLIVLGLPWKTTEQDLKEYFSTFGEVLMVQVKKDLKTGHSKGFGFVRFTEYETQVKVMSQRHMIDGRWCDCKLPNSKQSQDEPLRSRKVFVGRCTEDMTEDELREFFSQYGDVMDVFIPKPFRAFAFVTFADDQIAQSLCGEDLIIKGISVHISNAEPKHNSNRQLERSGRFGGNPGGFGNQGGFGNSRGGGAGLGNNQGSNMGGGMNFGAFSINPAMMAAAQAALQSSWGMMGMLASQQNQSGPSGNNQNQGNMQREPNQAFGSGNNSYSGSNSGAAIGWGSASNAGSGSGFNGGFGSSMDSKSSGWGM

This assay concerns the target TDP-43 (Homo sapiens, UniProt Q13148 1-414). The assay can be described thus: RNA Bind-n-Seq with designed 260-mer pool; 25 mM Tris-HCl, 150 mM KCl, 3 mM MgCl2, BSA (printed 500 mg/mL), 20 units/mL SUPERase IN; pH not stated; 500 nM RNA pool, 1 h, 4 C; TDP-43 5, 50, 500 nM; high values mean tight binding. The following applies: protein: recombinant; tags: SBP (GST cleaved off with PreScission; pGEX-GST-SBP). The gist of the method:
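An in vitro-transcribed pool of 260-nt 3′ UTR oligos (500 nM) was incubated for 1 h at 4 °C with recombinant SBP-tagged TDP-43 at 5, 50 or 500 nM held on streptavidin beads. The buffer contained 25 mM Tris-HCl, 150 mM KCl, 3 mM MgCl2, BSA and SUPERase IN. Biotin-eluted bound RNA was sequenced, and binding, R, is each oligo's normalized read abundance in the bound sample over that in input.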
Take B1: the binding signal is 0.0144 R (bound/input frequency ratio).

For the molecule B2, the binding signal is 1.54 R (bound/input frequency ratio). To B3 belongs 0.453 R (bound/input frequency ratio); to B4, 4.76 R (bound/input frequency ratio); to B5, 7.36 R (bound/input frequency ratio). Take B6: the binding signal was 5.88 R (bound/input frequency ratio). To B7 belongs 4.34 R (bound/input frequency ratio).
